Bioassay records from PubChem.
A selection: hits, their analogues and other compounds. The true share with any hit is near 3%.
MITF TRPM1 HTS – activators of MITF-driven TRPM1 promoter activity in SK-MEL-5 cells. SK-MEL-5 TRPM1-promoter luciferase, 24 h; % of positive control, neutral wells = 0. activation, % at 12.5 µM. 300,000 tested, 0.75% active. AID 588334;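 active = mean activation of at least 80% with every replicate also reaching 80%; inconclusive = mean reaches 80% but some replicate falls short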
TROY signal inh – blocks TROY-dependent signaling in reporter cells. Q293 LMP1-TROYcd NF-kB luciferase reporter, 4 h. inhibition, % at 10 µM. 360,000 tested, 0.98% active. AID 1347056;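 active = compounds whose plate-normalised and pattern-corrected inhibition of the luciferase reporter signal at the single screening dose is 50% or more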
TRPM1 prom inh – MITF TRPM1 promoter inhibition in SK-MEL-5 cells. SK-MEL-5 TRPM1 promoter luciferase, 24 h. inhibition, % at 12.5 µM. 330,000 tested, 0.83% active;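 active = mean inhibition across replicates of 60% or more, whatever share of single replicates reaches that level; inconclusive = some that reach 60%, reason not given; inactive = mean inhibition across replicates below 60%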
LMP1 NFkB inh – reduces LMP1-driven NF-kappaB luciferase signal | inhibition, % at 12.5 µM | LMP1-induced NF-kappaB luciferase reporter cells, luminescence | AID 504558 | 350,000 tested, 0.69% active; in the data active = inhibition above about 41%; inconclusive = no clear call, values can overlap the other calls
LGR2 inh – inhibitors of bursicon-induced Drosophila LGR2 receptor cAMP signaling | HEK293 LGR2, CRE-luciferase, bursicon-stimulated, 4 h | inhibition, % at 9.99 µM | 380,000 tested, 0.35% active | AID 720647;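 active = drop in luminescence signal, shown as inhibition above about 50% in the replicate tests, limit read from the data, passing the limit was not always enough; inconclusive = probably only some replicates passing the limit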;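 also: agonist challenge used bursicon conditioned medium at about half maximal strength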
TWEAK Fn14 block – blocks TWEAK-Fn14 interaction in a reporter cell assay. TWEAK-stimulated Fn14 reporter cells, luciferase luminescence, 8 h. inhibition, % at 10 µM. 360,000 tested, 2% active; in the data active = inhibition above about 50%
Numbers stand for hits; – = inactive; ? = inconclusive; · = no result given.

SMILES	MITF TRPM1 HTS	TROY signal inh	TRPM1 prom inh	LMP1 NFkB inh	LGR2 inh	TWEAK Fn14 block
O=C(Cc1ccccn1)N[C@H]1CC[C@@H](CCNC(=O)c2cc(Cl)cc(Cl)c2)O[C@H]1CO	·	·	·	·	–	·
CO[C@@H]1CN(C)C(=O)c2cc(NS(=O)(=O)CC(F)(F)F)ccc2OC[C@@H](C)N(Cc2nccs2)C[C@H]1C	·	·	·	·	–	·
COC(=O)c1[nH]c2ccc(C)cc2c1NC(=O)NC1CCCCC1	–	–	–	73	–	–
CO[C@@H]1CN(C)C(=O)c2ccc(NS(C)(=O)=O)cc2OC[C@H](C)N(CC2CC2)C[C@@H]1C	·	·	·	·	–	·
CNC[C@H]1Oc2cc(-c3cncnc3)ccc2S(=O)(=O)N([C@H](C)CO)C[C@@H]1C	·	·	·	·	–	·
O=[N+]([O-])c1ccc(CSc2nnc(Cc3ccccc3)o2)cc1	–	–	–	–	–	–
O=C(NCCN1CCOCC1)c1ccc(Cl)c([N+](=O)[O-])c1	·	–	–	–	–	–
Oc1cccc2cc(Nc3ccccc3)cnc12	·	–	·	·	–	100.1
O=C(COc1ccc(Br)cc1Cl)c1ccc[nH]1	102	–	–	–	–	–
N=c1c2c(-c3ccccc3)c(-c3ccccc3)n(Cc3ccccc3)c2ncn1CCCn1ccnc1	–	–	94	–	·	–
CCN(CC)S(=O)(=O)c1cccc(C(=O)Nc2ccc(Cl)cn2)c1	·	–	–	–	·	–
Nc1c(N2CCCC2)cc(Cl)c2nonc12	·	–	73.6	–	·	–
CC(=O)c1c(C)[nH]c(C(=O)OCC(=O)NCCc2ccc(F)cc2)c1C	–	–	–	–	·	–
COc1ccccc1NC(=O)N[C@H]1CC[C@H](CC(=O)N2CCC(Cc3ccccc3)CC2)O[C@H]1CO	·	·	·	·	–	·
Brc1ccc(/C=N/Nc2ccccc2)cc1	84	–	–	–	·	–
CCOC(=O)c1nn(-c2ccc(C)cc2)cc1O	–	–	–	–	·	–
CCCC(=O)Nc1nc(-c2ccc3c(c2)CCN3S(C)(=O)=O)cs1	–	–	–	–	·	–
O=C(COC(=O)c1ccc(O)cc1O)Nc1ccc2ccccc2c1	–	–	–	–	–	–
C[C@H](CO)N1C[C@H](C)[C@@H](CN(C)S(=O)(=O)c2ccccc2)Oc2ccc(NS(=O)(=O)c3ccc(F)cc3)cc2CC1=O	·	·	·	·	–	·
COc1cccc2cc(-c3ccccc3)oc12	·	–	·	·	–	–
COc1cc(/C=C(\C#N)c2ccccn2)cc(OC)c1O	–	–	–	–	–	–
O=C(N[C@@H]1CC[C@@H](CC(=O)N2CCCCC2)O[C@@H]1CO)c1cccc(F)c1	·	·	·	·	–	·
Oc1ccc(N=Nc2ccc3c(c2)OCCO3)c2ncccc12	–	59.9	73.0	–	–	82.5
O=C1CC(=O)C(n2cncn2)C(c2ccc(Cl)cc2Cl)C1 (centres undefined)	·	–	–	–	·	64
COc1ccc(C(=O)Nn2c(SCc3cccc([N+](=O)[O-])c3)nc3ccccc3c2=O)cc1	–	76	–	–	–	79
SMILES	MITF TRPM1 HTS	TROY signal inh	TRPM1 prom inh	LMP1 NFkB inh	LGR2 inh	TWEAK Fn14 block
COc1ccc(C2=CN(Cc3ccccc3)C(c3ccccc3)CC2=O)cc1 (centres undefined)	100	–	–	–	–	–
CCC(=O)Nc1ccc(C=C(C(C)=O)C(C)=O)cc1	–	–	–	–	–	–
Cc1ccc2c(c1)c(CC(=O)Nc1ccc(F)cc1)c(C(=O)O)n2C	–	–	–	–	–	106
COc1ccc(S(=O)(=O)N2CCOCC2)cc1NC(=O)c1ccc(Cl)cc1	–	–	–	–	–	–
CCCNC(=O)C[C@@H]1CC[C@H]2[C@H](COc3ccc(NC(=O)C4CCCC4)cc3C(=O)N2C)O1	·	·	·	·	–	·
O=C(/C=C/c1c(F)cccc1Cl)c1ccc(O)cc1	–	–	–	–	–	61.0
CCOC(=O)C1CCN(C(=O)c2cc(COc3ccc(F)cc3F)on2)CC1	111	–	–	–	–	–
COc1cccc(/C=N/Nc2ncccc2[N+](=O)[O-])c1OC	·	74.7	–	59.4	97.2	100.1
Brc1ccccc1/C=N/Nc1ccc2ccccc2n1	–	–	–	–	–	–
CCC(=O)N[C@@H]1C=C[C@@H](CC(=O)NCc2ccc(OC)cc2)O[C@H]1CO	·	·	·	·	–	·
O=C(Nc1cccc(S(=O)(=O)Nc2ccc(Cl)cc2)c1)c1cc2c(s1)CCCC2	–	–	–	–	–	84
O=C(O)C[C@H]1C[C@H]2c3cc(NC(=O)c4ccc5c(c4)OCO5)ccc3O[C@H]2[C@@H](CO)O1	·	·	·	·	–	·
O=C(C[C@@H]1CC[C@@H]2[C@H](COC[C@H](O)CN2C(=O)c2ccc(F)cc2)O1)Nc1nccs1	·	·	·	·	–	·
C[C@H]1CN([C@@H](C)CO)C(=O)c2cc(C#CCN(C)C)cnc2O[C@H]1CN(C)Cc1ccc(F)cc1	·	·	·	·	–	·
O=C(c1ccc2nc(Cc3cccc(Cl)c3)oc2c1)N1CCC(O)CC1	–	–	–	–	–	–
CCC(C)n1ncn(-c2ccc(N3CCN(c4ccc(OCC5COC(Cn6cncn6)(c6ccc(Cl)cc6Cl)O5)cc4)CC3)cc2)c1=O (centres undefined)	–	–	–	91	–	–
O=C(CN1C(=O)/C(=C2\SC(=S)N(C3CCS(=O)(=O)C3)C2=O)c2ccccc21)Nc1ccc(F)cc1 (centres undefined)	·	–	–	–	·	78
CCCOC(=O)Cn1c(=O)c2cc3c(=O)n(CC(=O)OCCC)c(=O)c3cc2c1=O	–	62	–	–	·	–
C=CCN=C1NN=C(c2ccc3c(c2)OCCO3)CS1	–	68.9	68.6	46.6	?	66.7
Cc1cccc(C)c1NC(=O)c1ccc(N2CCCC2=O)cc1	–	–	–	–	–	–
CO[C@@H]1CN(C)C(=O)c2cc(NS(C)(=O)=O)ccc2OC[C@H](C)N(C)C[C@@H]1C	·	·	·	·	–	·
Cc1csc(N=Nc2ccc(N(C)C)cc2)[n+]1[O-]	·	75	·	55	75	86
COc1cccc(C(=O)Nc2nc(-c3ccc(S(=O)(=O)N4CCOCC4)cc3)cs2)c1	·	63.5	–	–	·	70.2
Cc1ccc(N=Nc2cc(C)ccc2N)cc1	–	–	–	–	68	–
Cc1cc(N2CCN(c3ccc(C(F)(F)F)cc3[N+](=O)[O-])CC2)c2ccccc2n1	–	–	–	–	–	–
CC(C)(C)c1ccc(C(=O)N2CCCCCC2=O)cc1	–	–	81	–	·	–
Cc1ccc(Nc2cc(C)nc(-c3ccccc3O)n2)cc1	·	–	–	–	·	–
O=C(CN1CCOCC1)NCC[C@H]1CC[C@@H](NC(=O)Nc2ccc(C(F)(F)F)cc2)[C@H](CO)O1	·	·	·	·	–	·
COc1ccccc1NC(=O)c1ccc2nsnc2c1	91	–	–	–	–	–
